Measured values published in PubChem BioAssay AID1159580 (chemical genetic matrix, 2015).
Values joined by “and” are separate entries in the source; they are usually repeats but may differ in a detail not shown here. Equal entries are not always repeated. Among all 5,500 compounds or so, about 2,000 (36%) were called active. Roughly 18% stayed inconclusive and do not appear here. No stated cut-off is given here; in the data, active means normalized growth mostly below about 0.91 (no sharp cut-off); inconclusive means no clear call, values can overlap the other calls; inactive means mostly above about 0.92. The list shows a part of the results.

Experiment: chemical genetic growth profiling, strain panel (AID 1159580);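 further: tested at 20 µM; growth read once vehicle control cultures reached saturation at 30 °C; 1 = growth at the plate median or of vehicle wells; lower values mean less growth of the strain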
Conditions: S. cerevisiae deletion strains, growth OD

Measured: normalized growth

CC(=O)O[C@@H]1CC2C(C)(C)[C@H](O)CC[C@]2(C)C2CC[C@@]3(C)[C@H](c4ccoc4)OC(=O)C4OC43[C@@]21C (stereo partly specified)
inactive: locus YAL021C, strain ccr4, hits give low values 0.991 | locus YAL026C, strain drs2, hits give low values 1.03 | locus YAL030W, strain snc1, hits give low values 1.01 | locus YBL061C, strain skt5, hits give low values 1.01 | locus YBR009C, strain hhf1, hits give low values 1.04 | locus YBR021W, strain FUR4, hits give low values 0.974 | locus YBR023C, strain chs3, hits give low values 1.02 | locus YBR171W, strain sec66, hits give low values 1.02 | locus YBR229C, strain ROT2, hits give low values 0.957 | locus YBR231C, strain swc5, hits give low values 1.02 | locus YBR279W, strain paf1, hits give low values 1.01 | locus YCL011C, strain gbp2, hits give low values 1.01 | locus YCL016C, strain dcc1, hits give low values 1.02 | locus YCL029C, strain bik1, hits give low values 0.993 | locus YCL061C, strain MRC1, hits give low values 1.02 | locus YCL069W, strain vba3, hits give low values 1 | locus YCR088W, strain abp1, hits give low values 1.01 | locus YDL005C, strain med2, hits give low values 1.02 | locus YDL035C, strain GPR1, hits give low values 0.984 | locus YDL040C, strain nat1, hits give low values 1 | locus YDL074C, strain BRE1, hits give low values 1 | locus YDL101C, strain DUN1, hits give low values 0.998 | locus YDL134C, strain PPH21, hits give low values 1.03 | locus YDL185W, strain tfp1, hits give low values 0.97 | locus YDL192W, strain arf1, hits give low values 0.999 | locus YDR001C, strain nth1, hits give low values 1.01 | locus YDR069C, strain doa4, hits give low values 1.04 | locus YDR101C, strain arx1, hits give low values 0.967 | locus YDR137W, strain rgp1, hits give low values 1.02 | locus YDR159W, strain sac3, hits give low values 1.05 | locus YDR162C, strain NBP2, hits give low values 0.999 | locus YDR195W, strain ref2 1.03 | locus YDR297W, strain sur2, hits give low values 1.01 | locus YDR318W, strain mcm21, hits give low values 0.996 | locus YDR334W, strain swr1, hits give low values 1.01 | locus YDR335W, strain msn5, hits give low values 1.03 | locus YDR388W, hits give low values 1 | locus YDR392W, strain spt3, hits give low values 0.834 | locus YDR502C, strain sam2, hits give low values 1.01 | locus YEL003W, strain gim4, hits give low values 1.03 | locus YEL037C, strain rad23, hits give low values 1.01 | locus YEL061C, strain CIN8 (second series), hits give low values 1.02 | locus YER015W, strain faa2, hits give low values 1.01 | locus YER016W, strain bim1, hits give low values 1.02 | locus YER110C, hits give low values 0.98 | locus YER111C, strain swi4, hits give low values 1.02 | locus YER155C, strain BEM2 (second series), hits give low values 1.03 | locus YER155C, strain BEM2, hits give low values 1.01 | locus YER167W, strain BCK2, hits give low values 0.996 | locus YFR010W, strain ubp6, hits give low values 1.04 | locus YGL078C, strain dbp3, hits give low values 1.01 | locus YGL086W, strain mad1, hits give low values 0.984 | locus YGL167C, strain pmr1, hits give low values 1.01 | locus YGL173C, strain kem1, hits give low values 1.01 | locus YGL227W, strain vid30, hits give low values 1.02 | locus YGL240W, strain doc1, hits give low values 1.04 | locus YGL248W, strain PDE1, hits give low values 1.01 | locus YGL253W, strain hxk2, hits give low values 0.997 | locus YGR135W, strain pre9, hits give low values 1.05 | locus YGR252W, strain gcn5, hits give low values 1.04 | locus YHR013C, strain ard1, hits give low values 1.02 | locus YHR027C, strain rpn1, hits give low values 1.01 | locus YHR030C, strain SLT2, hits give low values 1.07 | locus YHR079C, strain IRE1 (second series), hits give low values 0.983 | locus YHR079C, strain IRE1, hits give low values 1.05 | locus YHR094C, strain hxt1, hits give low values 0.989 | locus YHR129C, strain ARP1, hits give low values 1.01 | locus YHR142W, strain chs7, hits give low values 0.939 | locus YHR200W, strain rpn10, hits give low values 0.996 | locus YIL066C, strain RNR3, hits give low values 0.973 | locus YIL073C, strain SPO22, hits give low values 0.958 | locus YIL125W, strain kgd1, hits give low values 0.962 | locus YIR030C, strain dcg1, hits give low values 0.988 | locus YJL092W, strain hpr5, hits give low values 1.02 | locus YJL095W, strain BCK1 (second series), hits give low values 1.02 | locus YJL095W, strain BCK1, hits give low values 1.06 and 1.08 | locus YJL115W, strain asf1, hits give low values 1.02 | locus YJL129C, strain trk1, hits give low values 1 | locus YJL134W, strain LCB3, hits give low values 0.991 | locus YJL154C, strain vps35, hits give low values 0.999 | locus YJL164C, strain tpk1, hits give low values 1.02 | locus YJL166W, strain qcr8, hits give low values 1.02 | locus YJL168C, strain set2, hits give low values 0.996 | locus YJL187C, strain SWE1 (second series), hits give low values 1.02 | locus YJL187C, strain SWE1, hits give low values 1.01 | locus YJR043C, strain POL32, hits give low values 0.977
